Source: PubChem BioAssay
Results filed as inconclusive are left out. Active and inactive are the calls of the source.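 Rule for the calls, unless noted: active = normalized viability below 100% at a tested concentration; inactive = the rest.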

What was measured:
[1] = viability loss in pontine glioma line – cell-based, SU-DIPG-XVII, MIPE5.0, CellTiter-Glo, qHTS, dose response (AID 1347060; cut-off not given, nearly all actives have AC50 up to about 26 µM;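 for AC50: cells exposed to compound for 48 hours before viability readout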); conditions: CellTiter-Glo ATP luminescence
[2] = viability loss in pontine glioma line – cell-based, JHH-DIPG-1, MIPE4.0, CellTiter-Glo, qHTS, dose response (AID 1347062; cut-off not given, nearly all actives have AC50 up to about 27 µM;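 for AC50: cells exposed to compound for two days before readout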); conditions: JHH-DIPG-1 viability, CellTiter-Glo ATP luminescence
[3] = viability loss in pontine glioma line – cell-based, SU-DIPG-IV, MIPE4.0, CellTiter-Glo, qHTS, dose response (AID 1347063; cut-off not given, nearly all actives have AC50 up to about 30 µM;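 note: compound exposure lasted 48 hours before the viability readout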); conditions: CellTiter-Glo ATP luminescence
[4] = viability loss in pontine glioma line – cell-based, SU-DIPG-XIII, MIPE5.0, CellTiter-Glo, qHTS, dose response (AID 1347064; cut-off not given, nearly all actives have AC50 up to about 23 µM;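 for AC50: cells exposed to compound for 48 hours before the viability read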); conditions: CellTiter-Glo ATP luminescence
[5] = viability loss in pontine glioma line – cell-based, SU-DIPG-XXV, MIPE5.0, CellTiter-Glo, qHTS, dose response (AID 1347065; cut-off not given, nearly all actives have AC50 up to about 26 µM;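 note: cells exposed to compound for 48 hours before ATP readout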); conditions: CellTiter-Glo ATP luminescence
[6] = growth inhibition of DIPG cells – cell-based, MIPE4.0 library, CellTiter-Glo luminescence, qHTS (AID 1347066; cut-off not given, nearly all actives have AC50 up to about 30 µM;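 note: cells exposed to compound for 48 hours before readout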); conditions: SU-DIPG-VI viability, CellTiter-Glo ATP luminescence
[7] = JHH-DIPG-1 glioma cell viability, MIPE5.0 library, CellTiter-Glo luminescence, qHTS (AID 1347067; cut-off not given, nearly all actives have AC50 up to about 26 µM;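 note: cells exposed to compound for 48 hours before readout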); conditions: JHH-DIPG-1 glioma viability, CellTiter-Glo ATP luminescence
[8] = growth inhibition of DIPG cells – cell-based, MIPE5.0 library, qHTS (AID 1347068; cut-off not given, nearly all actives have IC50 up to about 30 µM;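 for IC50: cells exposed to compound for 48 hours before viability readout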); conditions: SU-DIPG-XXV viability
[9] = viability loss with induced miR-34 in A549 – imaging, A549 dox-inducible miR-34, nuclei and caspase counts, primary screen (AID 1347080;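 active = compounds whose cell count with miR-34 switched on is under 0.7 times the count with it off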); conditions: A549 miR-34 inducible, Hoechst nuclei count, 48 h
[10] = compounds altering HSF1 focus formation in cells – imaging, Selleck Cancer Library (AID 1347162; in the data active = plate-normalised HSF1 focus index below about 0.46); conditions: human cells, HSF1 nuclear foci imaging, at 10 µM; SSMD: measured here: HSF1 foci SSMD mean; cell count: measured here: cell number; plate-normalised HSF1 focus index: stronger effect = lower value
[11] = MELAS cybrid and Rieske KO viability enhancers – cell-based, MELAS cybrids, Rieske KO mouse fibroblasts, CellTiter-Glo, primary screen (AID 1508586;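 active = mean z-score across replicates of 1.96 or higher in either the MELAS or the Rieske mutant cell line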;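 note: z relative to plate mean and SD of compound and empty wells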); conditions: low glucose
[12] = drug combination growth inhibition, ovarian cancer – cell-based, oncology-focused library, rucaparib conditional, profiling panel (AID 1508598); conditions: patient-derived ovarian cancer cells, CellTiter-Glo viability, 144 h, stronger effect = lower value
[13] = viability loss in pontine glioma line – cell-based, SU-DIPG-XIII, MIPE4.0, CellTiter-Glo, qHTS, dose response (AID 1347061; cut-off not given, nearly all actives have AC50 up to about 37 µM;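 note: cells exposed to compound for 48 hours before readout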); conditions: CellTiter-Glo ATP luminescence
[14] = stronger effect = lower value, cell number ratio, induced over uninduced
[15] = measured here: relative caspase fold change +Dox/-Dox
[16] = measured here: total cells with miR-34 induction, stronger effect = lower value
[17] = measured here: total cells without miR-34 induction
[18] = MELAS cybrid survival, CellTiter-Glo 48 h, stronger effect = higher value
[19] = Rieske KO mouse fibroblast survival, CellTiter-Glo 72 h
[20] = at 0.000305 µM, OCI-C5x cells, with rucaparib 10 µM, 100% = cells with rucaparib alone
[21] = at 0.000305 µM, OCI-C5x cells, without rucaparib
[22] = at 0.000305 µM, OCI-P5x cells, with rucaparib 20 µM, 100% = cells with rucaparib alone
[23] = at 0.000305 µM, OCI-P5x cells, without rucaparib
[24] = at 0.00122 µM, OCI-C5x cells, with rucaparib 10 µM, 100% = cells with rucaparib alone
[25] = at 0.00122 µM, OCI-C5x cells, without rucaparib
[26] = at 0.00122 µM, OCI-P5x cells, with rucaparib 20 µM, 100% = cells with rucaparib alone
[27] = at 0.00122 µM, OCI-P5x cells, without rucaparib
[28] = at 0.00488 µM, OCI-C5x cells, with rucaparib 10 µM, 100% = cells with rucaparib alone
[29] = at 0.00488 µM, OCI-C5x cells, without rucaparib
[30] = at 0.00488 µM, OCI-P5x cells, with rucaparib 20 µM, 100% = cells with rucaparib alone
[31] = at 0.00488 µM, OCI-P5x cells, without rucaparib
[32] = at 0.0195 µM, OCI-C5x cells, with rucaparib 10 µM, 100% = cells with rucaparib alone
[33] = at 0.0195 µM, OCI-C5x cells, without rucaparib
[34] = at 0.0195 µM, OCI-P5x cells, with rucaparib 20 µM, 100% = cells with rucaparib alone
[35] = at 0.0195 µM, OCI-P5x cells, without rucaparib
[36] = at 0.0781 µM, OCI-C5x cells, with rucaparib 10 µM, 100% = cells with rucaparib alone
[37] = at 0.0781 µM, OCI-C5x cells, without rucaparib
[38] = at 0.0781 µM, OCI-P5x cells, with rucaparib 20 µM, 100% = cells with rucaparib alone
[39] = at 0.0781 µM, OCI-P5x cells, without rucaparib
[40] = at 0.313 µM, OCI-C5x cells, with rucaparib 10 µM, 100% = cells with rucaparib alone
[41] = at 0.313 µM, OCI-C5x cells, without rucaparib
[42] = at 0.313 µM, OCI-P5x cells, with rucaparib 20 µM, 100% = cells with rucaparib alone
[43] = at 0.313 µM, OCI-P5x cells, without rucaparib
[44] = at 1.25 µM, OCI-C5x cells, with rucaparib 10 µM, 100% = cells with rucaparib alone
[45] = at 1.25 µM, OCI-C5x cells, without rucaparib
[46] = at 1.25 µM, OCI-P5x cells, with rucaparib 20 µM, 100% = cells with rucaparib alone
[47] = at 1.25 µM, OCI-P5x cells, without rucaparib
[48] = at 5 µM, OCI-C5x cells, with rucaparib 10 µM, 100% = cells with rucaparib alone
[49] = at 5 µM, OCI-C5x cells, without rucaparib
[50] = at 5 µM, OCI-P5x cells, with rucaparib 20 µM, 100% = cells with rucaparib alone
[51] = at 5 µM, OCI-P5x cells, without rucaparib

Cn1cnc(=N)c2[nH]cnc21
2.26: SSMD [10]
10400: cell count [9, 17]
9400: cell count [9, 16]
inactive: outcome [1] | outcome [4] | outcome [5] | outcome [7] | outcome [8] | fold change [9, 14] 0.904 | plate-normalised HSF1 focus index [10] 1.08 | z-score [11, 18] -0.304 | viability [12, 20] 112% | viability [12, 21] 111% | viability [12, 24] 111% | viability [12, 25] 114% | viability [12, 26] 100% | viability [12, 28] 107% | viability [12, 29] 119% | viability [12, 30] 108% | viability [12, 32] 114% | viability [12, 33] 112% | viability [12, 34] 113% | viability [12, 35] 102% | viability [12, 36] 107% | viability [12, 37] 111% | viability [12, 38] 116% | viability [12, 39] 107% | viability [12, 40] 112% | viability [12, 41] 116% | viability [12, 42] 107% | viability [12, 43] 109% | viability [12, 44] 110% | viability [12, 45] 115% | viability [12, 46] 109% | viability [12, 47] 109% | viability [12, 48] 100% | viability [12, 49] 125% | viability [12, 50] 116% | viability [12, 51] 110%
-0.808: z-score [11, 19]
7250: cell count [10]
active: AC50 [2] 4.69 µM | AC50 [3] 4.69 µM | AC50 [6] 0.235 µM | viability [12, 22] 99% | viability [12, 23] 94.2% | viability [12, 27] 97.1% | viability [12, 31] 99.6%
0.712: fold change [9, 15]

O=C(c1ccc(F)cc1)N1CCC[C@H](c2nc(-c3ccc(F)cc3)no2)C1
inactive: outcome [1] | outcome [2] | outcome [3] | outcome [4] | outcome [5] | outcome [6] | outcome [7] | outcome [8]

CC1(C)Cc2c(sc(NC(=S)NC(=O)c3ccccc3)c2C(=O)O)CO1
inactive: outcome [1] | outcome [2] | outcome [3] | outcome [4] | outcome [5] | outcome [6] | outcome [7] | outcome [8]

Cc1ccc(Nc2cc(-c3cccc(N4C(=O)c5ccccc5C4=O)c3)ncn2)cc1NS(C)(=O)=O
active: AC50 [1] 20.9 µM | AC50 [3] 18.7 µM
inactive: outcome [2]

CCn1nnc2c(N3CCOCC3)nc(-c3ccc(NC(=O)Nc4ccc(C(=O)N5CCN(C)CC5)cc4)cc3)nc21
active: AC50 [1] 0.372 µM | AC50 [2] 0.469 µM | AC50 [3] 0.0148 µM | AC50 [4] 0.742 µM | AC50 [5] 0.372 µM | AC50 [6] 0.166 µM | AC50 [7] 0.934 µM | IC50 [8] 0.742 µM

CSc1cccc(Nc2ncc3cc(-c4c(Cl)cccc4Cl)c(=O)n(C)c3n2)c1
active: AC50 [1] 1.48 µM | AC50 [5] 1.05 µM | AC50 [7] 1.18 µM
inactive: outcome [13]

Cc1cnc(Nc2cccc(CN3CCOCC3)c2)nc1Nc1cccc(S(=O)(=O)NC(C)(C)C)c1
active: AC50 [1] 0.332 µM | AC50 [2] 7.43 µM | AC50 [3] 5.26 µM | AC50 [4] 2.95 µM | AC50 [5] 1.18 µM | AC50 [6] 14.8 µM | AC50 [7] 2.35 µM

COc1cc(NC(=O)c2ccc(-c3ccc(Cl)cc3)o2)cc(OC)c1
inactive: outcome [1] | outcome [4] | outcome [5] | outcome [6] | outcome [7] | outcome [8] | fold change [9, 14] 0.861 | z-score [11, 18] -0.392
9550: cell count [9, 16]
0.568: z-score [11, 19]
11100: cell count [9, 17]
0.756: fold change [9, 15]
active: AC50 [2] 0.935 µM | AC50 [3] 6.62 µM

CCN(CC)CCNC(=O)c1ccc2nc(-c3ccccc3)c(-c3ccc(CN4CCC(n5c(=O)[nH]c6ccccc65)CC4)cc3)nc2c1
active: AC50 [1] 11.8 µM | AC50 [2] 8.33 µM | AC50 [3] 4.69 µM | AC50 [4] 14.8 µM | AC50 [5] 10.5 µM | AC50 [6] 3.32 µM | AC50 [7] 10.5 µM | IC50 [8] 7.42 µM

CNC(=O)c1cc(Oc2ccc(NC(=O)Nc3cc(C(C)(C)C)nn3-c3ccc4ncccc4c3)c(F)c2)ccn1
0.93: z-score [11, 19]
inactive: outcome [6] | fold change [9, 14] 0.963 | plate-normalised HSF1 focus index [10] 1.01 | viability [12, 20] 112% | viability [12, 21] 112% | viability [12, 22] 103% | viability [12, 23] 108% | viability [12, 24] 102% | viability [12, 25] 117% | viability [12, 26] 110% | viability [12, 27] 103% | viability [12, 28] 108% | viability [12, 29] 116% | viability [12, 30] 116% | viability [12, 31] 102% | viability [12, 32] 107% | viability [12, 33] 118% | viability [12, 34] 110% | viability [12, 36] 115% | viability [12, 37] 113% | viability [12, 38] 114% | viability [12, 41] 105% | viability [12, 42] 120%
active: AC50 [1] 5.9 µM | AC50 [2] 7.43 µM | AC50 [3] 8.33 µM | AC50 [4] 0.0661 µM | AC50 [5] 9.34 µM | AC50 [7] 5.9 µM | IC50 [8] 20.9 µM | z-score [11, 18] 3.18 | viability [12, 35] 97.7% | viability [12, 39] 97.7% | viability [12, 40] 96.9% | viability [12, 43] 96.4% | viability [12, 44] 77.5% | viability [12, 45] 96.1% | viability [12, 46] 29.9% | viability [12, 47] 97.7% | viability [12, 48] 9.96% | viability [12, 49] 8.93% | viability [12, 50] 17.1% | viability [12, 51] 4.51%
608: cell count [9, 16]
0.469: fold change [9, 15]
0.0864: SSMD [10]
6970: cell count [10]
632: cell count [9, 17]
